In PubChem BioAssay (NCATS):
Inconclusive results are not listed. Where a call stands in place of a potency, no number is given. Calls of active or inactive are those of the source. Calls follow the shape of the dose curve; as a rule, active = well fitted curve in the direction sought with a large enough effect; inconclusive = small, poorly fitted or top-dose-only effect, or another doubt; inactive = no such curve, though single readings can be large; an effect the other way counts as inactive or inconclusive.

system: Zika virus NS2B-NS3 protease (unlinked complex); test: Primary screen GU Rhodamine qHTS for Zika virus inhibitors: Unlinked NS2B-NS3 protease assay (AID 1347159); conditions: Recombinant ZIKV NS2B-NS3 protease, Rhodamine110 substrate fluorescence; series mostly up to 107 µM; also: nearly all actives have a fitted effect of over 60% in size
How it was run: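 Percent inhibition came from the 15-min rise in Rhodamine110 fluorescence (1.5 microM substrate, ~15% conversion), normalized to no-inhibitor and no-enzyme wells and Hill-fitted. Unlinked protease, 25 nM, pH 8.0 Tris buffer; compounds up to 114 microM, 15-min preincubation.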

SMILES	Potency
CC1(C)S[C@@H]2[C@H](NC(=O)[C@H](NC(=O)N3CCN(S(C)(=O)=O)C3=O)c3ccccc3)C(=O)N2[C@H]1C(=O)O	inactive
CC(=O)O[C@H]1C[C@@]2(C)[C@@H](C[C@@H](O)[C@H]3[C@@]4(C)CC[C@@H](O)[C@@H](C)[C@@H]4CC[C@@]32C)/C1=C(\CCC=C(C)C)C(=O)O	inactive
O=C(O)CC1CC(c2ccccc2)=NO1 (stereo unspecified)	inactive
COc1ccc(/C=C/C(=O)Nc2ccccc2C(=O)O)cc1OC	inactive

system: Zika virus NS2B-NS3 protease (linked construct); test: Primary screen NINDS Rhodamine qHTS for Zika virus inhibitors (AID 1347160); conditions: purified NS2B-NS3 protease, Rhodamine110 substrate fluorescence; series mostly up to 57.1 µM; also: nearly all actives have a fitted effect of over 55% in size
How it was run: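 Rhodamine110-peptide cleavage (1.5 µM substrate) by 25 nM linked NS2B-NS3 enzyme at pH 8.0 (Tris, Tween 20), after 15 min RT preincubation with compounds; 15-min fluorescence change normalized to controls and Hill-fitted.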

SMILES	Potency
CC1(C)S[C@@H]2[C@H](NC(=O)[C@H](NC(=O)N3CCN(S(C)(=O)=O)C3=O)c3ccccc3)C(=O)N2[C@H]1C(=O)O	inactive
CC(=O)O[C@H]1C[C@@]2(C)[C@@H](C[C@@H](O)[C@H]3[C@@]4(C)CC[C@@H](O)[C@@H](C)[C@@H]4CC[C@@]32C)/C1=C(\CCC=C(C)C)C(=O)O	inactive
CC1(C)[C@@H](O[C@H]2O[C@H](C(=O)O)[C@@H](O)[C@H](O)[C@H]2O[C@@H]2O[C@H](C(=O)O)[C@@H](O)[C@H](O)[C@H]2O)CC[C@]2(C)[C@H]3C(=O)C=C4[C@@H]5C[C@@](C)(C(=O)O)CC[C@]5(C)CC[C@@]4(C)[C@]3(C)CC[C@@H]12	inactive
COc1ccc(/C=C/C(=O)Nc2ccccc2C(=O)O)cc1OC	inactive
O=C(O)[C@H](CC(=O)N1C[C@H]2CCCC[C@H]2C1)Cc1ccccc1	inactive

molecular target: Lysine-specific demethylase 5B (Homo sapiens) (UniProt Q9UGL1); test: Optimization screen for KDM5B Histone Demethylases FDH coupled qHTS against the LOPAC library (AID 1347166); conditions: KDM5B demethylation, FDH-coupled NADH fluorescence (FDH is formaldehyde dehydrogenase); series mostly up to 57.5 µM
How it was run: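 KDM5BDeltaAP (200nM final) in 50mM HEPES pH 7.5, 0.01% Tween-20 was preincubated with compound for 10 min at room temperature. A substrate mix of 12.5uM H3K4Me3, 25uM a-ketoglutarate, ascorbate, Fe2+, NAD+ and formaldehyde dehydrogenase was then added. NADH fluorescence (340/450 nm) was read initially and after 30 min.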

Chain of Lysine-specific demethylase 5B (Homo sapiens) (Q9UGL1 whole entry, looked up): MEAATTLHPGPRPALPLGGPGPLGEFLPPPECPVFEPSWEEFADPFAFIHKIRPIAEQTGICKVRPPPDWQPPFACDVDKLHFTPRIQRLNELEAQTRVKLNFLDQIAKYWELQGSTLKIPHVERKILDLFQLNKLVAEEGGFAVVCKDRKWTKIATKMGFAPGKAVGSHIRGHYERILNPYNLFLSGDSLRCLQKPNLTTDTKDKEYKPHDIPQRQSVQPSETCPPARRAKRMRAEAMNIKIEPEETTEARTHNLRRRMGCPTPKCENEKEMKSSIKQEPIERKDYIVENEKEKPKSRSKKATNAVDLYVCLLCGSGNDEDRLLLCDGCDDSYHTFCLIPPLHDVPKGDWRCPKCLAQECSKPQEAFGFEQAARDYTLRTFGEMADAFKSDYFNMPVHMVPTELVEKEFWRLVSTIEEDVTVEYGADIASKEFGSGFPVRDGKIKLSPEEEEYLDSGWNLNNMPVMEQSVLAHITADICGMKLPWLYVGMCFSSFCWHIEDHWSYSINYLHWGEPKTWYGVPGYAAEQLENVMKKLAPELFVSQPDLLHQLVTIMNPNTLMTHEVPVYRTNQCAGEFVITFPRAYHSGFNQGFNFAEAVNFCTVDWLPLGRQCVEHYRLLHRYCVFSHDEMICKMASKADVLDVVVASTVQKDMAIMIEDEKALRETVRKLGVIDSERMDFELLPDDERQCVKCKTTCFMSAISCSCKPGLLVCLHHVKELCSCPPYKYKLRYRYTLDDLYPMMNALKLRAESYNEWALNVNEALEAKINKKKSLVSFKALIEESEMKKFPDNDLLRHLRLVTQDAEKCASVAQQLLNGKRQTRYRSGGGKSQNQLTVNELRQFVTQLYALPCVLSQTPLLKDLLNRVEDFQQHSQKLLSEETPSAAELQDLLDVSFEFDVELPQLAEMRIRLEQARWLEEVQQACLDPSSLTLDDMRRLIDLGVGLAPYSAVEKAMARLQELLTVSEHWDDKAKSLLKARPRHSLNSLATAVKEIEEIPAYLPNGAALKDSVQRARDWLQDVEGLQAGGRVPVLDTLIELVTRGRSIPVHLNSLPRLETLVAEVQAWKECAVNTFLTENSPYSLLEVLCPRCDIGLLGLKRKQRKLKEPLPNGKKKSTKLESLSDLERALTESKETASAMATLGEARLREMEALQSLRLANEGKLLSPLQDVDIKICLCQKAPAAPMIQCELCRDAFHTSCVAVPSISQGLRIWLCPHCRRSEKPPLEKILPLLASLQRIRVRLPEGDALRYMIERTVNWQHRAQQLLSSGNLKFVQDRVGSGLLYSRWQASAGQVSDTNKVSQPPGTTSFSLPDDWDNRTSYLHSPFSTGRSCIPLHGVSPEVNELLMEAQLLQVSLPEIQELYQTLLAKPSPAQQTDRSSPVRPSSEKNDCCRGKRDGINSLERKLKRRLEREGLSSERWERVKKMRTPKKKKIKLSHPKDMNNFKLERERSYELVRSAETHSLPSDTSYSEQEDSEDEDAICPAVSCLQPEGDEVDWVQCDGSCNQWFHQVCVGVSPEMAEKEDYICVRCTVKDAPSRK

SMILES	outcome
CCCCCCCCCCCCCCCCCC(=O)OC(CC(=O)O)C[N+](C)(C)C (stereo unspecified)	inactive
Nc1ncnc2c1c(I)cn2[C@@H]1C[C@H](N)[C@@H](O)[C@H]1O	inactive
CCCCCCCCCCCCCCCCCCNC(=O)OCC(COP(=O)([O-])OCC[n+]1ccsc1)OC (stereo unspecified)	inactive
Cc1ccc(C(=O)O[C@H](C(=O)O)[C@@H](OC(=O)c2ccc(C)cc2)C(=O)O)cc1 (tested in a mixture with another compound)	inactive
CC(COc1ccc(/C=C/c2ccccc2)cc1)[N+](C)(C)C (stereo unspecified)	inactive
C#CCN1C(C)=C(C(=O)OC)C(c2cccc([N+](=O)[O-])c2)C(C(=O)OCC)=C1C (stereo unspecified)	inactive
CC(C)ON([C@@H](C(=O)NO)C(C)C)S(=O)(=O)c1ccc(-c2ccccc2)cc1	inactive
O=C(O)[C@@H]1C[C@H](C(=O)O)N1	inactive
CCCCCCCCCCCCCCCC(=O)NCC(COP(=O)([O-])OCC[N+](C)(C)C)OCC (stereo unspecified)	inactive
COc1ccccc1N1CCN(CCN(C(=O)c2ccc(I)cc2)c2ccccn2)CC1	inactive
C[N+](C)(C)CC(=O)[O-]	inactive
O=C(c1ccc(OCCCc2cnc[nH]2)cc1)C1CC1	inactive
CN(C)CCCO[C@@H]1[C@H]2OC(C)(C)O[C@H]2O[C@@H]1[C@H](O)CO	inactive
N=C(N)SCCc1ccc(CCSC(=N)N)cc1	inactive
C[N+]1(C)C2CC(OC(=O)[C@H](CO)c3ccccc3)CC1C1OC12 (stereo partly specified)	inactive
CN(C)c1nc2c(Br)c(Br)c(Br)c(Br)c2[nH]1	inactive

SMILES	outcome
COc1ccccc1N1CCN(CCCCNS(=O)(=O)c2cccc3c(N(C)C)cccc23)CC1	inactive
CO/N=C(\C(=O)N[C@@H]1C(=O)N2C(C(=O)O)=C(COC(C)=O)CS[C@H]12)c1csc(N)n1	inactive
O=C(O)CC1CC(c2ccccc2)=NO1 (stereo unspecified)	inactive
COc1cc(OC)c(/C=C2/C(=O)Nc3ccccc32)c(OC)c1	inactive
NCCNC(=O)c1ncsc1-c1cccc(F)c1	inactive
N=c1ccn2c(n1)O[C@H]1[C@H](O)[C@@H](CO)O[C@H]12	inactive
CCCCN1CCC(n2c(=O)[nH]c3ccccc32)CC1	inactive
CN(C)c1ccc(/C=C2\C(=O)Nc3ccccc32)cc1	inactive
OC[C@H]1O[C@@H](n2cnc3c(Nc4ccccc4)ncnc32)[C@H](O)[C@@H]1O	inactive
O=C(O)/C=C/C(O)c1ccc(Cl)cc1 (stereo unspecified)	inactive
CC(C)CC(NP(=O)(O)O[C@@H]1O[C@@H](C)[C@H](O)[C@@H](O)[C@H]1O)C(=O)NC(Cc1c[nH]c2ccccc12)C(=O)O (stereo partly specified)	inactive
CCCCCCCCCCCCCCCCCC(=O)NCC(COP(=O)([O-])OCC[N+](C)(C)C)OCC (stereo unspecified)	inactive
CN1CCc2cc(NC(=O)Nc3cccnc3)ccc21	inactive
O=C1O/C(=C/Br)CCC1c1cccc2ccccc12 (stereo unspecified)	inactive
COc1ccc(/C=C/C(=O)Nc2ccccc2C(=O)O)cc1OC	inactive
NC(=O)C1=CN(C2OC(COP(=O)(O)OP(=O)(O)OC[C@H]3O[C@@H](n4cnc5c(N)ncnc54)[C@H](OP(=O)(O)O)[C@@H]3O)C(O)C2O)C=CC1 (stereo partly specified)	inactive
